Reference: ChEMBL document CHEMBL4513216, “Probing the Open Global Health Chemical Diversity Library for Multistage-Active Starting Points for Next-Generation Antimalarials” (ACS Infect Dis, 2020)
In all, about 68,000 compounds went through this assay and about 2,700 (4%) showed an effect of 50% or more. Only a selection was taken, and strong results are over-represented in it overall.

test system: Plasmodium berghei; assay: Screen against P. berghei liver stage (PbLuc), transformed with Luciferase, at 2uM; format: functional, HepG2; details: tested at 2 uM

| Structure (SMILES) | INHIBITION [%] |
| --- | --- |
| CCN(C(=O)NCCc1cccc(F)c1F)C(C)CS(C)(=O)=O (centres undefined) | 64.2 |
| CCn1cnnc1CNC(=O)N(C)Cc1c(F)cccc1Cl | -17.88 |
| CCNC(=O)[C@@H]1C[C@H](NC(=O)Cn2ccnc2)CN1Cc1ccsc1 | -35.46 |
| Cn1nc(C2CCN(C(=O)c3cnccn3)C2)cc1CCO (centres undefined) | -18.15 |
| O=C(O)c1ccnc(SCC(=O)c2ccccc2)c1 | 25.23 |
| Cc1ccccc1N1CCN(c2ccncn2)C(C)C1 (centres undefined) | -90.79 |
| c1ccc(-c2cc(CNCCCC3CCOC3)c3nnnn3c2)cc1 (centres undefined) | 22.81 |
| Cn1cc(C(=O)N2C[C@H]3CC(Oc4ccccc4)C[C@H]3C2)cn1 (some centres undefined) | -36.58 |
| CCN(C)C(=O)c1cc(-c2ccn(C(C)C)n2)n2ccccc12 | -8.84 |
| CC(C)CN(C)Cc1c[nH]nc1-c1ccc(F)cc1F | -22.69 |
| Cc1cc(CN(C)C(=O)NCc2ccco2)no1 | 66.88 |
| CN(C)C(=O)CN1C[C@H]2CCN(Cc3ccccc3)CC[C@H]2S1(=O)=O | -10.78 |
| CCC1=NC(SCC(=O)c2ccc(C)cc2)c2cc(CC)sc2N1 (centres undefined) | 33.58 |
| CC(C)(C)C(=O)N1CCCC1(C(=O)N1CCCC1)c1cnccn1 (centres undefined) | 33.56 |
| COc1ccccc1CN(Cc1cccnc1)Cc1c[nH]c(C)n1 | 55.29 |
| CCCC(=O)N1CCOC2(COCCN(CC(=O)NC)C2)C1 (centres undefined) | 43.03 |
| Cc1nc(CCNC(=O)NCc2cccc(N(C)C)n2)cs1 | 53.45 |
| COC(=O)c1ccc(Cl)c(NS(=O)(=O)c2cn(C)cn2)c1 | -9.88 |
| COc1no[n+]([O-])c1-c1ccccc1 | 32.19 |
| Cc1nc(CCNC(=O)NCc2ccc(N(C)C)nc2)cs1 | -16.42 |
| CC(C)NC(=O)N1CC(=O)c2sc(Nc3ccc(C#N)cc3)nc2C1 | -42.69 |
| Cc1ccc(CN[C@@H]2COC[C@H]2Cc2cc(C)no2)cc1 | 20.08 |
| CNC(=O)Nc1cc(-c2ccccc2C)nn1CCO | -3.51 |
| CC(C)(C)CC(=O)NCC(=O)Nc1ccn(Cc2ccccc2)n1 | 43.87 |
| COC(C)(C)CNC(=O)N1CCCC1c1c(C)n[nH]c1C (centres undefined) | 22.83 |
| CC(C)C(=O)NC1COC2(CCN(C(=O)c3ccc[nH]3)CC2)C1 (centres undefined) | 25.46 |
| CC(C)c1cc(NC(=O)CN2CCCC2Cn2cncn2)on1 (centres undefined) | -98.79 |

| Structure (SMILES) | INHIBITION [%] |
| --- | --- |
| OCC1CCC2(CC1)CN(Cc1ccccc1F)Cc1ccccc1O2 (centres undefined) | 2.71 |
| CCn1ccnc1CN1CCN(Cc2ccc(C#N)cc2)CC1 | 71.23 |
| O=C(NCCOc1ccc(Cl)cn1)Nc1ccccn1 | -65.52 |
| Cc1noc(C(C)N(C)CC(=O)NCCc2ccc(Cl)cc2)n1 (centres undefined) | 11.8 |
| NC(=O)CC1CCN(C(=O)c2csc(-c3ccccc3F)n2)CC1 | 51.96 |
| CCN(C)c1ncc2c(c1C(=O)O)CCN(C1CCOC1)C2 (centres undefined) | 54.13 |
| CN(C)C(=O)CCC(=O)N1CCC2(CC1)COC2 | 15.02 |
| COc1ccc(CN2CCN(CC3CC3)[C@@H]3CS(=O)(=O)C[C@@H]32)cc1O | 7.93 |
| c1coc(-c2nc3c(c(N4CCCN5CCC[C@H]5C4)n2)CCNCC3)c1 | -53.14 |
| O=C1CC(c2ccc(C(=O)O)cc2)c2ncn(-c3ccccc3)c2N1 (centres undefined) | -29.53 |
| c1nc2n(n1)CC(NCc1nc(-c3ccsc3)no1)CC2 (centres undefined) | -14.3 |
| O=C(O)[C@@H]1CN(C(=O)c2ccc3[nH]nnc3c2)C[C@H]1c1ccccc1 | 39.57 |
| CCS(=O)(=O)Nc1cnn(Cc2cccc(Cl)c2)c1 | 20.19 |
| CC(NC(=O)c1ccc(Cl)cc1)c1nnc(SCC(N)=O)n1C (centres undefined) | 14.46 |
| CCn1nccc1CN(C)C(=O)Cn1nc(C)cc1C | -47.19 |
| C1CCC(CNC2CCSCC2)(N2CCOCC2)CC1 | 60.13 |
| Cc1cc(CNCC2(O)CCOCC2)ccc1Br | -6.29 |
| CNC(=O)[C@@H]1C[C@H](N)CN1S(=O)(=O)c1cc(Cl)c(Cl)s1 | 18.19 |
| Cc1ccc(C(=O)N2C[C@@H]3CCCO[C@@H]3[C@H](N3CCOCC3)C2)cn1 | -35.23 |
| O=C(O)c1cnc2c(cnn2C2CCCC2)c1 | -9.71 |
| O=C1OCCN1Cc1ncnn1Cc1c(F)cccc1Cl | 59.94 |
| CCN(CCO)C(=O)C1CCC(=O)N(Cc2cccc(OC)c2)C1 (centres undefined) | 53.61 |
| CN(C)c1ncccc1CNc1cc(N2CCCC2CO)ncn1 (centres undefined) | -1.02 |
| Cc1cc(CN(C)C(=O)NC(C)Cc2ccco2)no1 (centres undefined) | 45.62 |
| O=S(=O)(NCc1ccc(S(=O)(=O)N2CCCC2)s1)c1ccc(Cl)c(Cl)c1 | -7.01 |
| O=S(=O)(Cc1ccccc1)c1nnc(N2CCCC2)s1 | 44.37 |
| CN(Cc1noc(C2CC2)n1)C1CCN(CCc2cnn(C)c2)C1 (centres undefined) | 64.87 |
